“And” between values parts separate entries of the source, which are not always exact repeats. Equal values may be shown once. Inconclusive results are not listed. Where a call stands in place of a potency, no number is given. The source made the active and inactive calls. The call rests on the fitted dose curve; in most records, active means well fitted cell-killing curve with a large enough effect in the repeat runs; inconclusive means weak or mixed curves, or effect the other way; inactive means flat fitted curve, though single readings scatter.
Experiment: qHTS RealTime-Glo MT Cell Viability Assay in HepG2 cells - 0 hour (AID 1224889); further: nearly all actives have a fitted effect of over 50% in size
Settings: RealTime-Glo luminescence; series mostly up to 76.8 µM
Excerpt: U.S. Tox21 Program National Center for Advancing Translational Sciences [NCATS] NIH Chemical Genomics Center [NCGC] U.S. Environmental Protection Agency [EPA] National Institutes of Environmental Health Sciences [NIEHS] National Toxicology Program [NTP] U.S. Food and Drug Administration [FDA] Tox21 Assay Overview: Measure of cell viability is critical in the cell-base assay. Analysis of cell viability is necessary for the characterization of cell responses to cytotoxic drugs and environmental stress. A RealTime-Glo MT Cell Viability Assay to monitor cell viability in real time of continues cell culture during 40 hours of compound treatment was used to screen Tox21 10K library compounds in HepG2 cells. The RealTime-Glo MT Cell Viability Assay is a nonlytic, homogeneous, bioluminescent method to measure cell viability in real time using a simple, plate-based method. The assay involves adding NanoLuc luciferase and a cell-permeant prosubstrate to cells in culture. Viable cells reduce the proprietary prosubstrate to generate a substrate for NanoLuc luciferase. This substrate diffuses from cells into the surrounding culture medium, where it is rapidly used by the NanoLuc Enzyme to produce a luminescent signal. The signal correlates with the number of viable cells, making the assay well suited for cytotoxicity studies.
Tox21 Assay Protocol Summary: The mixture of HepG2 cell suspension and reagents were dispensed at 600cells/6 ul/well in 1536-well tissue culture treated black solid bottom plates using a Multidrop dispenser. After the assay plates were incubated at a 37 C/5% CO2 incubator for 5 hours, 23 nL of compounds dissolved in DMSO, positive and negative controls was transferred to the assay plate by a pintool work station. The plates were incubated at 37 C for 40 hours. The luminescence intensity were measured at 0h, 8h, 16h, 24h, 32h and 40h time points using ViewLux plate reader during compound treatment.
Potency means the concentration at half of the fitted maximal effect.

SMILES | Potency
CCCCOCCOCCO | inactive
c1ccc2c(c1)Oc1ccccc1S2 | inactive
CCCCNS(=O)(=O)c1ccccc1 | inactive
COC(=O)C1=C(C)NC(C)=C(C(=O)OCCN(C)Cc2ccccc2)C1c1cccc([N+](=O)[O-])c1 (stereo not given) | 6.13 µM (active) and 3.38 µM (active)
c1ccc2c(c1)c1cccc3ccc4cccc2c4c31 | inactive
C=C(C)C1CC=C(C)CC1 (stereo not given) | inactive
COC(=O)Nc1nc2ccc(S(=O)c3ccccc3)cc2[nH]1 (stereo not given) | inactive
CC(=O)Oc1ccccc1C(=O)Nc1ncc([N+](=O)[O-])s1 | inactive
NC=O | inactive
CC(CCC(=O)O)(c1ccc(O)cc1)c1ccc(O)cc1 | inactive
Brc1cc(Oc2cc(Br)c(Br)c(Br)c2Br)c(Br)c(Br)c1Br | inactive
Cc1ncc[nH]1 | inactive
Cc1cc2nc3c(=O)[nH]c(=O)nc-3n(C[C@H](O)[C@H](O)[C@H](O)CO)c2cc1C | inactive
Cc1cccc(N(C)C(=S)Oc2ccc3ccccc3c2)c1 | inactive
O=C(/C=C/C=C/c1ccc2c(c1)OCO2)N1CCCCC1 | inactive
CCCCCCCCCCCO | inactive
CCCc1c(OCCCCc2nn[nH]n2)ccc(C(C)=O)c1O | inactive
Nc1ncnc2nc[nH]c12 | inactive
CC(C)CC(C)(O)C#CC(C)(O)CC(C)C (stereo not given) | inactive
Oc1ccc(O)cc1 | inactive

SMILES | Potency
O=C(/C=C/c1ccccc1)OCc1ccccc1 | inactive
Cc1ccc(C)c(O)c1C | inactive
O=Cc1ccccc1O | inactive
C=CC(C)(CCC=C(C)C)OC(C)=O (stereo not given) | inactive
c1ccc2sc(SSN3CCOCC3)nc2c1 | inactive
Nc1ccc(Nc2ccccc2)cc1 | inactive
O=C=Nc1ccc(Cc2ccc(N=C=O)cc2)cc1 | inactive
Clc1nc(Cl)c(Cl)c(Cl)c1Cl | inactive
CC(=O)c1ccccn1 | inactive
c1ccc2cc(Nc3ccc(Nc4ccc5ccccc5c4)cc3)ccc2c1 | inactive
CCCCc1oc2ccccc2c1C(=O)c1cc(I)c(OCCN(CC)CC)c(I)c1 | inactive
c1ccc(Nc2ccccc2)cc1 | inactive
O=C(OCc1ccccc1)c1ccccc1O | inactive
COc1ccc(C(=O)CC(=O)c2ccc(C(C)(C)C)cc2)cc1 | inactive
c1ccncc1 | inactive
O=C1c2cccc(O)c2C(=O)c2c(O)cccc21 | inactive
CCC(C)CO (stereo not given) | inactive
O=C(Nc1ccc([N+](=O)[O-])cc1Cl)c1cc(Cl)ccc1O | inactive
CC1=CCC(C(C)(C)O)CC1 (stereo not given) | inactive
Cc1c(C(N)=O)cc([N+](=O)[O-])cc1[N+](=O)[O-] | inactive

From PubChem BioAssay (Tox21)
